Data taken from PubChem BioAssay.
Where “and” joins values, the source holds several entries; their conditions need not be identical. Identical values can stand only once. Calls of active or inactive are those of the source. Cut-off read from the data, not from the text of the source, unless noted: active = inhibition above about 80%; inactive = the rest.

What was measured:
[1] = UWB1.289 ovarian carcinoma cell growth inhibition, synergistic combos for chromothripsis tumors, BGB or cisplatin combos (AID 1671456); settings: UWB1.289 ovarian carcinoma cells, stronger effect = higher value;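 note: cells exposed to compound for four days; 0% = vehicle DMSO and 100% = killing by high DMSO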
[2] = LFS_MB_2R medulloblastoma cell growth inhibition, synergistic combos for chromothripsis tumors, cisplatin combos (AID 1671457); settings: LFS_MB_2R medulloblastoma cells, stronger effect = higher value;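 note: cells exposed to compound for four days before readout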
[3] = MDA-MB-436 breast carcinoma cell growth inhibition, synergistic combos for chromothripsis tumors, BGB or cisplatin combos (AID 1671458; call rule not given here;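 note: cells exposed for 96 hours; 0% = vehicle DMSO and 100% = killing by high DMSO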); settings: MDA-MB-436 breast carcinoma growth inhibition, drug combinations, stronger effect = higher value
[4] = UWB1.289_BRCA1 ovarian cancer growth, cell-based, BGB or cisplatin combinations (AID 1671459); settings: UWB1.289 BRCA1 ovarian carcinoma, drug combinations, stronger effect = higher value
[5] = human astrocyte viability loss, single and combined drugs, cytotoxicity control for chromothriptic childhood tumor combination screen, cell-based, BGB or cisplatin IC20 combos (AID 1671460); settings: Human astrocytes, drug combinations, stronger effect = higher value;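 note: cells exposed to compounds for 96 hours before viability readout; 0% = vehicle and 100% = killing control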
[6] = growth inhibition of BT084 medulloblastoma cells, cell-based, ICGC_MB145, cisplatin and BGB IC40 combos (AID 1671461); settings: drug combinations, stronger effect = higher value;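 note: cells exposed to drugs for 96 hours; 0% = vehicle DMSO and 100% = high DMSO full killing control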
[7] = growth inhibition of RCMB18 medulloblastoma cells, cell-based, cisplatin and BGB IC40 combos (AID 1671462); settings: stronger effect = higher value;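 note: cells exposed to compound for four days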
[8] = growth inhibition of CRL1545 osteosarcoma cells, cell-based, cisplatin and BGB IC20 combos (AID 1671464); settings: stronger effect = higher value;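 note: cells exposed to compound for 96 hours before readout; 0% = vehicle DMSO and 100% = high DMSO killing control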
F380Y = assay: modulators of BK channel variants, profiling panel, selectivity assay, cell-based, U2OS BacMam, thallium flux, beta subunits (AID 1259406;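 active = thallium flux through the channel raised or lowered by more than 3 SD from vehicle-only wells, actives on both sides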;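 note: initial slope of Thallos dye fluorescence rise after thallium is added; log ratio against the mean of 0.3% DMSO vehicle wells on the same plate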); settings: at 30 µM
F380Y/beta1 = assay: as above; settings: at 30 µM
[9] = measured here: inhibition with BGB combination, at 0.05 µM
[10] = measured here: inhibition with cisplatin combination, at 0.05 µM
[11] = measured here: combination with cisplatin, at 0.5 µM
[12] = measured here: combination with cisplatin, at 5 µM
[13] = measured here: BGB combination, at 0.5 µM
[14] = measured here: BGB combination, at 5 µM
[15] = measured here: cisplatin combination, at 0.5 µM
[16] = measured here: cisplatin combination, at 5 µM
[17] = BGB combination, concentration series, at 5 µM
[18] = cisplatin combination, concentration series, at 5 µM
[19] = measured here: combo with BGB IC20, at 0.5 µM
[20] = measured here: combo with cisplatin IC20, at 0.5 µM
[21] = cisplatin combination, at 0.5 µM
[22] = measured here: BGB IC40 combination 0.05 uM, at 0.05 µM
[23] = measured here: BGB IC40 combination, at 0.05 µM
[24] = measured here: with BGB IC20 combination, at 0.5 µM
[25] = measured here: with cisplatin IC20 combination, at 0.5 µM

In the case of `O=c1c(-c2ccc(O)cc2)coc2cc(O)cc(O)c12`, the inhibition ([1]; at 0.5 µM) is reported as -11.2% (inactive) and 6.51% (inactive), the inhibition [1, 9] is reported as -19.6% and -14.9% and the inhibition [1, 10] is reported as -41.2% and -9.05%. The inhibition ([2]; at 0.5 µM) was -21.6% (inactive) and -9.3% (inactive), the inhibition [2, 11] was -19.9% and -5.5% and the inhibition [2, 12] was 2.54% and -37.8%. The inhibition ([3]; at 0.5 µM) was -10.3% (inactive) and -13.9% (inactive), the inhibition [3, 13] was -9.11% and -11.4% and the inhibition [3, 14] was -2.8% and 13.3%. The inhibition [3, 15] was -11% and -29.3%, the inhibition [3, 16] was -8.45% and 5.18% and the inhibition [4, 17] was 16.4% and 33.4%. The inhibition ([4]; at 0.5 µM) was -10.6% (inactive) and 4.64% (inactive), the inhibition [4, 18] was 5.85% and 47.6% and the inhibition ([5]; at 0.5 µM) was -1.4% (inactive) and 12.1% (inactive). The inhibition [5, 19] was 14% and 8.3%, the inhibition [5, 20] was -16.8% and 13.7% and the inhibition ([6]; at 0.5 µM) was -13.6% (inactive) and -23.4% (inactive). The inhibition [6, 21] was -26.2% and 3.79%, the inhibition ([6]; cisplatin combination, at 5 µM) was 1.19% and 21.5% and the inhibition [6, 22] was -40.6% and -5.57%. The inhibition ([6]; single agent, at 5 µM) was -5.08% and 6.68%, the inhibition ([7]; at 0.5 µM) was 0.59% (inactive) and -8.25% (inactive) and the inhibition ([7]; cisplatin combo, at 5 µM) was -43.5% and 11.5%. The inhibition [7, 23] was -4.72% and -2.4%, the inhibition [7, 11] was 13.5% and -9.76% and the inhibition ([7]; single agent, at 5 µM) was -12.8% and -12.2%. The inhibition ([8]; at 0.5 µM) was -44.2% (inactive) and 5.21% (inactive), the inhibition [8, 24] was -31% and 18.3% and the inhibition [8, 25] was -53.3% and -3.63%. For the same compound, the inhibition ([8]; single agent, at 0.05 µM) was -62.4% and -21.3% and the inhibition ([8]; single agent, at 5 µM) was -46.3% and 9.19%.

With `CC(C)(C(=O)c1cccnc1)c1cccnc1` the log fold change Tl+ flux (F380Y) was -0.0599 (inactive) and the log fold change Tl+ flux (F380Y/beta1) was 0.0309 (inactive).

With `CC(N)C12CC3CC(CC(C3)C1)C2` (stereo not given) the inhibition ([1]; at 0.5 µM) was -6.71% (inactive), the inhibition [1, 9] was -27.7% and the inhibition [1, 10] was -16.3%. The inhibition ([2]; at 0.5 µM) was -18.8% (inactive), the inhibition [2, 11] was -16.8% and the inhibition [2, 12] was -59.2%. The inhibition ([3]; at 0.5 µM) was -35.4% (inactive), the inhibition [3, 13] was -21.6% and the inhibition [3, 14] was -29.1%. The inhibition [3, 15] was -60.5%, the inhibition [3, 16] was -34.4% and the inhibition [4, 17] was -31.1%. The inhibition ([4]; at 0.5 µM) was -16.9% (inactive), the inhibition [4, 18] was 2.74% and the inhibition ([5]; at 0.5 µM) was -10.5% (inactive). For the same compound, the inhibition [5, 19] was -8.28%, the inhibition [5, 20] was -5.35% and the inhibition ([6]; at 0.5 µM) was -35.2% (inactive). It also gave an inhibition [6, 21] of -18.2%, an inhibition ([6]; cisplatin combination, at 5 µM) of -3.55% and an inhibition [6, 22] of 9.42%. For the same compound, the inhibition ([6]; single agent, at 5 µM) was -34.6%, the inhibition ([7]; at 0.5 µM) was -21.2% (inactive) and the inhibition ([7]; cisplatin combo, at 5 µM) was -32.4%. For the same compound, the inhibition [7, 23] was -22.9%, the inhibition [7, 11] was -18.2% and the inhibition ([7]; single agent, at 5 µM) was -26.9%. The inhibition ([8]; at 0.5 µM) was -36.2% (inactive), the inhibition [8, 24] was -19.2% and the inhibition [8, 25] was -48%. The inhibition ([8]; single agent, at 0.05 µM) was -83.2%, the inhibition ([8]; single agent, at 5 µM) was 0.3% and the log fold change Tl+ flux (F380Y) was 0.00103 (inactive). For the same compound, the log fold change Tl+ flux (F380Y/beta1) was 0.0203 (inactive).

With `O=C(O)CCCCCCCC(=O)O` the inhibition ([1]; at 0.5 µM) was -13.5% (inactive), the inhibition [1, 9] was -19.6% and the inhibition [1, 10] was -0.85%. For the same compound, the inhibition ([2]; at 0.5 µM) was -13.9% (inactive), the inhibition [2, 11] was -13.8% and the inhibition [2, 12] was -48.8%. The inhibition ([3]; at 0.5 µM) was -29.2% (inactive), the inhibition [3, 13] was -23.3% and the inhibition [3, 14] was -29%. It also gave an inhibition [3, 15] of -37.4%, an inhibition [3, 16] of -23.5% and an inhibition [4, 17] of -15.5%. The inhibition ([4]; at 0.5 µM) was -19.3% (inactive), the inhibition [4, 18] was -16.1% and the inhibition ([5]; at 0.5 µM) was -11.4% (inactive). For the same compound, the inhibition [5, 19] was -13.8%, the inhibition [5, 20] was -20% and the inhibition ([6]; at 0.5 µM) was -17.8% (inactive). It also gave an inhibition [6, 21] of -4.5%, an inhibition ([6]; cisplatin combination, at 5 µM) of -12.5% and an inhibition [6, 22] of 4.07%. For the same compound, the inhibition ([6]; single agent, at 5 µM) was -1.2%, the inhibition ([7]; at 0.5 µM) was -9.8% (inactive) and the inhibition ([7]; cisplatin combo, at 5 µM) was -40.4%. For the same compound, the inhibition [7, 23] was -4.46%, the inhibition [7, 11] was -13.4% and the inhibition ([7]; single agent, at 5 µM) was -26.4%. For the same compound, the inhibition ([8]; at 0.5 µM) was -28.2% (inactive), the inhibition [8, 24] was -60.3% and the inhibition [8, 25] was -14.7%. It also gave an inhibition ([8]; single agent, at 0.05 µM) of -52% and an inhibition ([8]; single agent, at 5 µM) of -52.1%.
